Data on 63 compounds can be found in PubChem BioAssay AID1813 (Broad Institute, 2009).

A word on the inhibition: it is the drop in the measured response relative to a control, in per cent.

Where “and” joins values, the source holds several entries; their conditions need not be identical. Identical values can stand only once. The whole screen tested about 300,000 compounds, of which about 2,500 (0.83%) were called active. Many of the other results were omitted from the sample, so actives are more common in it than they were. Values without a mark were called inactive. Cut-off read from the data, not from the text of the source: active = inhibition above about 60%; inconclusive = no clear call, values can overlap the other calls; inactive = below that.

A short description of the experiment: MLPCN primary screen, SNCA 5' untranslated region (AID 1813).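 Note: H4 neuroglioblastoma cells stably carrying SNCA 5'UTR luciferase fusion; 0% = DMSO wells and 100% = positive control.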 The conditions noted are these: alpha-synuclein 5'UTR reporter, inhibitor activity; hits give high values; tested at 7.5 µM.
As to `CNC[C@H](CC1CCCCC1)NC[C@H](NCCC1CCCC1)[C@H](C)O`, the inhibition is -34.1%. Turning to `Cc1ccc(-c2cn3cc([N+](=O)[O-])ccc3n2)cc1`, the inhibition was 22.1%.

For `CCOC(=O)C1=C(C)Nc2nc3ccccc3n2C1c1cccs1` (stereo not drawn), the inhibition is 31.1%. Take `COc1ccc(S(=O)(=O)N2CCC(C(=O)NCCC(=O)NCc3cccc(OC)c3)CC2)cc1`: the inhibition was 11.4%.

Regarding `CC(=O)NN1C(=O)c2ccccc2NC1c1ccccc1` (stereo not drawn), the inhibition was 19.3%. Turning to `Cc1ccc(C(=O)Nc2nnc(C3=COCCO3)o2)cc1C`, the inhibition was -10.3%. To `COc1ccc(-n2nnnc2SCc2nc(N)nc(N3CCOCC3)n2)cc1` belongs 13.4%; to `CCOc1ccc(C(C(=O)NC2CCCC2)N(C(=O)c2snc(C(N)=O)c2N)C2CCCC2)cc1` (stereo not drawn), 1.96%. For the compound `Cc1onc(-c2ccccc2Cl)c1C(=O)N(Cc1ccc(N(C)C)cc1)C(C)C`, the inhibition was 73.1% (active). To `Cc1ccc(Cl)cc1NC(=O)c1ccccn1` belongs -44%; to `O=C(Cn1c[n+](CC(=O)c2ccc([N+](=O)[O-])cc2)cn1)c1ccc([N+](=O)[O-])cc1`, 1.61% and -7.59%. To `COc1cc2c(cc1OC)C(C)N(S(=O)(=O)c1cnc(Cl)c(Cl)c1)CC2` (stereo not drawn) belongs 36.4%; to `Cc1oc2nc(SCC(=O)Nc3ccc(S(N)(=O)=O)cc3)nc(NC(=O)c3ccccc3)c2c1C`, -1.45%. To `CC(=O)Nc1ccc(S(=O)(=O)NC2Cc3ccccc3C2)cc1` belongs -6.02%; to `Oc1c(Cl)cc(Cl)c(Cl)c1Cc1c(O)c(Cl)cc(Cl)c1Cl`, 77.3% (active); to `COc1cc(SC)ccc1C(=O)Nc1nc(C)cs1`, 96.2% (active).

`O=C(C1CCCO1)N1CCC(c2nc3ccccc3[nH]2)CC1` (stereo not drawn): the inhibition is -15.4%. As for `CCOc1ccc(S(=O)(=O)N/N=C(\C)c2ccc(Cl)c(Cl)c2Cl)cc1`, the figure is 2.56%; as for `C=CCn1c(C)cc(C2=NNC(=NCC)SC2)c1C`, 105% (active). As for `Clc1ccc(-c2ncc3ccccn23)c(Cl)c1`, the inhibition is -17.4%. To `CCOc1cc(/C=N/NC(=O)CN2CCCCC2)ccc1O` belongs 1.96%; to `CC(C)n1c(CN2CCN(Cc3ccccc3)CC2)nc2ccccc21`, 9.23%.

For `Cc1csc(NC(=O)c2ccc(C)s2)n1`, the inhibition is -174%.

For the compound `CC(=O)c1ccc(S(=O)(=O)N2CCC3(CC2)OCCO3)cc1`, the inhibition is -7.06%. To `Cc1ccc2c(c1)NCC(C(=O)NC1CCC(C)CC1)O2` (stereo not drawn) belongs -67.9%; to `COc1cc2c(cc1OC)C(c1ccncc1)CC(=O)N2` (stereo not drawn), 21.6%. On to `COCCNc1nc(N)c([N+](=O)[O-])c(N2CCCCCC2)n1`, for which the inhibition is 17.3%. As to `COc1ccc(/C=C2\SC(=S)N(CCC(=O)Nc3ccccn3)C2=O)cc1OC`, the inhibition was 28.8%. As to `CCCc1cc(=O)[nH]c(SCC(=O)c2c(N)n(CC(C)C)c(=O)n(C)c2=O)n1`, the inhibition is 88.3% (active). `CN(C)CCNC(=O)c1[nH]nc2c1CCc1ccccc1-2`: the inhibition is -73.6%. As for `Clc1ccc(-c2cc(-c3ccccn3)on2)c(Cl)c1`, the figure is 108% (active); as for `CN1C(=O)/C(=C/c2ccc(C(=O)NC3CCCC3)cc2)Oc2ccccc21`, -48%. In the case of `COc1ccc(-n2c(C)nn(CC3CC3)c2=O)cc1`, the inhibition was 5.05%. To `CC(=O)c1ccc(S(=O)(=O)N2CCN(C(=O)/C=C/c3ccc4ccccc4n3)CC2)cc1` belongs 62.4% (active); to `CSc1ncc(Sc2ccccc2)c(C(=O)O)n1`, 9.17%; to `O=C(COC(=O)Cn1[nH]c(=O)c2ccccc2c1=O)Nc1c(Cl)cccc1C(F)(F)F`, 4.65%. On to `CCOC(=O)c1c(C)[nH]c(C)c1S(=O)(=O)N(C)CC(=O)Nc1ccccc1C`, for which the inhibition is 23%.

Consider `Cc1ccc2nc(SC(C)C(=O)NCc3ccco3)[nH]c2c1` (stereo not drawn), for which the inhibition was 30%. To `COc1ccc(C(=O)CC(=O)C(=O)Nc2cc([N+](=O)[O-])ccc2OC)cc1` belongs -25.8%; to `COc1ccc(Cl)cc1-n1c(=S)sc2c(=O)n(-c3ccc(F)cc3)c(SCC(=O)O)nc21`, 14.1%; to `CCOc1ccc2c(c1)c(=O)c(S(=O)(=O)c1ccc(C)cc1)cn2CC`, 13%. For `COC(=O)Cc1csc(/N=C/c2c(O)n(-c3cccc(C(F)(F)F)c3)c(=O)c3ccccc23)n1`, the inhibition was 81.8% (active).

For `CCN(C(=O)c1cc([N+](=O)[O-])ccc1NCc1cccnc1)c1ccccc1`, the inhibition was 14.1%. To `O=C(OCC(=O)c1cccs1)C1=COCCO1` belongs -103%; to `CCOC(=O)c1ccc(NC(=O)c2c(N)n(C)c(=O)[nH]c2=O)cc1`, -15.4%. Turning to `CCC1=C(OC(=O)N(CC)CC)N2C(=O)OC(=NCCc3c[nH]c4ccccc34)[C@]2(C)[C@H]2C1=CC[C@H]1C(=O)N(CC)C(=O)[C@H]12`, the inhibition was -3.3%. To `Cc1ccc2nc(-c3ccc(Br)cc3)cn2c1` belongs 63.2% (active); to `CCN(CC)CCNCc1ccc(OCc2ccc(Cl)nc2)c(OC)c1`, -27.5%; to `CC(Oc1ccccc1)C(=O)NN1Cc2ccccc2C1=N` (stereo not drawn), -12.4%.

As to `O=C(/C=C/c1cccc([N+](=O)[O-])c1)N1CCN(Cc2ccccc2)CC1`, the inhibition is -15.7%. Regarding `O=C(O)C1CCN(C(=O)c2cc(F)cc3c2OCOC3)CC1`, the inhibition was 19.4%.

Regarding `CC1CC(C)CN(C(=O)C2CC(=O)N(c3ccc(F)cc3)C2)C1` (stereo not drawn), the inhibition is 10.4%.

Take `O=C(N[C@@H](Cc1ccccc1)C(=O)OCc1ccccc1)c1nc[nH]c1C(=O)NC1CCNCC1`: the inhibition is -8.61%.

For the compound `CCC(=O)Nc1ccc2nc(C)n(Cc3ccccc3Cl)c(=O)c2c1`, the inhibition is 11.1%. For the compound `O=C(Cc1ccccc1)N1N=C(c2ccncc2)CC1(O)C(F)(F)F` (stereo not drawn), the inhibition is 18.6%. On to `COC(=O)c1sccc1NC(=O)COc1ccc(Cl)cc1`, for which the inhibition was -35.3%. As for `CN(c1ccc2nc3ccccc3c(=O)n2n1)C1CCCCC1`, the figure is 119% (active); as for `CCOc1ccc(C2C(C(=O)NC)=C(C)Nc3nc4ccccc4n32)cc1OC` (stereo not drawn), 10.1%. As for `Oc1ccc2ccccc2c1N=Nc1nccs1`, the figure is 87.4% (active); as for `COc1ccc(C)c(Cn2c(-c3nonc3N)nc3ccccc32)c1`, 76.2% (active).

In the case of `COc1ccc(CCn2c(=N)c(C(=O)NCC3CCCO3)cc3c(=O)n4cccc(C)c4nc32)cc1OC` (stereo not drawn), the inhibition was -9.36%. Turning to `CCOC(=O)c1sc(C)c2c1NC(C)(c1cccc3ccccc13)NC2=O` (stereo not drawn), the inhibition is 31.1%.

Regarding `COc1ccc(-c2oc3ncn(Cc4ccco4)c(=N)c3c2-c2ccc(OC)cc2)cc1`, the inhibition was 36%.
